Hits are enriched below; roughly 13% of the tested compounds scored in any of these assays.
HCV inh – qHTS Assay for Inhibitors of Hepatitis C Virus (HCV); Huh7.5.1 HCVcc-Cre infection, luciferase reporter, 44 h; Potency, µM (series often up to 41.8 µM), for the others: top-dose activity change, negative = inhibition, hits mostly inhibitors; actives 3.4% (n = 340,000); AID 651820, 2012; also: potency is read from the fitted curve at half-maximal effect
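Seed cells (1,000/well) for 4 h; treat with compound and infect with HCVcc-Cre, moi about 0.5. Incubate 44 h, then detect luciferase activity.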
Pf growth 96h – Primary qHTS for delayed death inhibitors of the malarial parasite plastid, 96 hour incubation; P. falciparum luciferase reporter growth, 96 h; AID 504834, 2011; actives 6.9% (n = 320,000); Potency, µM (series often up to 28.7 µM), for inactives: at the highest dose activity change, negative = inhibition, usual class: inhibitors; also: potency is read from the fitted curve at half-maximal effect
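Infected RBCs, 2% Hct / 0.05% parasitemia final; luciferase-reporter P. falciparum; cpd 96 h, 37 C, 5% CO2; luciferase detection reagent; luminescence.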
Pf growth 48h – Primary qHTS for delayed death inhibitors of the malarial parasite plastid, 48 hour incubation; P. falciparum luciferase growth in erythrocytes, 48 h; Potency, µM (top dose mostly 28.7 µM), inactives show top-dose activity change, negative = inhibition, most hits filed as inhibitors; AID 504832, 2011; actives 5.9% (n = 310,000); also: potency is read from the fitted curve at half-maximal effect
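First compound was added to culture medium, then infected red cells at 0.1% parasitemia and 2% hematocrit (final). After incubation at 37 C under 5% CO2, luciferase detection reagent was dispensed and light output recorded.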
HCMV inh – qHTS Assay for inhibitors of the human cytomegalovirus (HCMV). HFF cells, HCMV-luciferase reporter, 72 h; hits give low values. activity change, negative = inhibition, % at 57.5 µM. actives 4.5% (n = 410,000). AID 1259415, 2018; in the data active = activity change below about -60%; inconclusive = no clear call, values can overlap the other calls; inactive = above about -39%
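Cell-based, HFFs, 1000 cells/well, 16 h 37C; cpds in DMSO + HCMV-luc, MOI 1 PFU/cell; 72 h 37C; OneGlo luminescence after 5 min RT; norm. to buffer vs Salinomycin 10uM.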
* = called active by the depositor; ? = inconclusive; · = no result given. Unless noted, calls follow the shape of the dose curve; as a rule, active = well fitted inhibition curve with a large enough effect; inconclusive = small, poorly fitted or top-dose-only effect, or another doubt; inactive = no such curve, though single readings can be large or run the other way. % is scaled to controls: 0 for no effect and ±100 for the full control effect.

SMILES | HCV inh | Pf growth 96h | Pf growth 48h | HCMV inh
CCOC(=O)c1cc(S(=O)(=O)Nc2cc(F)ccc2C)[nH]n1 | · | · | · | 6.4
CCN(CC)S(=O)(=O)c1ccc(N2CCOCC2)c(NC(=O)c2cc(-c3ccccn3)nc3ccccc23)c1 | ? | 8.28µM* | 1.85µM* | 5.9
CCOc1ccccc1N=C1SC(CC(=O)Nc2ccc(OC)cc2OC)C(=O)N1CCC1=CCCCC1 (stereo unspecified) | ? | 4.15µM* | ? | -35.6
COc1cc(NC(C)=O)ccc1NC(=O)c1cc2ccccc2o1 | -21.3% | 11.7µM* | 2.5% | 60.8
Cc1cccc(NC(=O)Nc2ccccc2)n1 | -7.6% | 87.2% | 71.5% | -65.3*
COc1ccc(NC(=O)c2nc(-c3ccc(C)cc3)n3c2CCCCC3)c(OC)c1 | · | · | · | -0.5
CCN1C/C(=C/c2cccc([N+](=O)[O-])c2)C(=O)/C(=C/c2cccc([N+](=O)[O-])c2)C1 | ? | 2.33µM* | 1.65µM* | -102.5*
O=C(Nc1ccccc1N1CCOCC1)c1cc(-c2ccncc2)nc2ccccc12 | ? | 8.28µM* | ? | -20.9
COc1ccc(NC(=O)N2CCC(n3c(C)nc4cccnc43)CC2)cc1OC | · | · | · | 5.2
COc1ccc(CCn2c3c(c(=O)[nH]c2=O)C(NC(=O)c2ccccc2)(C(F)(F)F)C(=O)N3)cc1OC (stereo unspecified) | · | · | · | 5.6
CCOc1ccc(C(=O)CC(=O)C(=O)NCCc2ccc(OC)c(OC)c2)cc1 | ? | 227.1% | 13.1µM* | 8.8
COC(=O)c1scc(C)c1N/N=C(\C)c1ccc(F)cc1F | -46.4% | 2.08µM* | · | -0.1
COC(=O)c1c(NC(=O)c2cc3nc(-c4ccc(Br)cc4)cc(C(F)(F)F)n3n2)sc2c1CCCC2 | · | · | · | 17.2
C/C(=N\NC(=O)c1cccc(N/N=C(\C)c2cc(O)ccc2O)c1)c1cc(O)ccc1O | ? | ? | ? | -78.0*
CC(C)C[C@H]1COc2cccc(N3CCCCC3)c2S(=O)(=O)N1 | · | · | · | -4.9
O=C(NC1CC1)c1cccc(NC(=O)C2CC2)c1 | 4.8% | · | · | -80.9*
COc1ccc(-c2noc(CSc3nnc(-c4ccncc4)n3-c3cccc(C)c3)n2)cc1OC | · | · | · | -14.5
O=C(Nc1nnc(N2CCCCCC2)s1)Nc1ccccc1C(F)(F)F | · | · | · | 147.7
O=C(OC1CC2CC1[C@H]1CCCCN1C2=O)N1CCN(C(=O)c2ccccc2)CC1 (stereo partly specified) | · | · | · | 13.8
COc1ccc(-n2c(=O)c3c(c4cc(OC)ccc4n3C)n(CCC(C)C)c2=O)cc1 | · | · | · | -1.1
Cn1c(=O)c2c(-c3ccc(Br)cc3)n(CCc3ccccc3)cc2n(C)c1=O | · | · | · | 43.4
Cc1ccc(CNS(=O)(=O)c2cc3c(cc2C)NC(=O)CO3)cc1 | -3.0% | 4.15µM* | ? | 11.9
Cc1ccc(S(=O)(=O)Nc2c(C)nn(C)c2C)cc1 | -20.0% | 8.8% | · | 3.1
CC(=O)[C@H]1CC[C@H]2[C@@H]3CCC4=CC(=O)CC[C@]4(C)[C@H]3CC[C@]12C | 12.7% | 10.4µM* | ? | -10.1
O=C(NCNC(=O)c1ccccc1)c1ccccc1 | 20.1% | -2.5% | · | 20.9
CCC(NC(=O)c1ccccc1Br)c1ccccc1 (stereo unspecified) | 19.2% | 15.5% | 16.2% | -4.2
Cc1cc(C)c2c(n1)nn1c(C)c(CCC(=O)NCc3ccc(Cl)cc3)c(C)nc21 | · | · | · | 13.5
NC(=O)C(c1ccc(Cl)cc1)c1ccc(Sc2ccc(Cl)cc2)nn1 (stereo unspecified) | ? | -88.5% | · | -89.1*
Cc1cccc(OCCCCn2c(C3CC(=O)N(c4ccccc4Cl)C3)nc3ccccc32)c1 (stereo unspecified) | · | · | · | -21.2
CC(C)(C)OC(=O)NCCCC[C@H](NC(=O)c1nc[nH]c1C(=O)NC(c1ccccc1)c1ccccc1)C(=O)OC(C)(C)C | -14.5% | 2.08µM* | 3.7µM* | ?

Bioassay records as filed in PubChem.
